# Tcruzi prolif: T. cruzi proliferation inhibition. T. cruzi beta-gal in NIH3T3, GalScreen luminescence, 90 h. inhibition, % at 8.34 µM. 77,000 compounds, 5.9% hits;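 active = mean inhibition above about 93%, with at least 55% of replicates each passing it, limit read from the data, passing the limit was not always enough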
# Pf Dd2 inh: blocks growth of Plasmodium falciparum Dd2 parasites; P. falciparum Dd2 growth, SYBR Green, 72 h; stronger effect = lower value; activity change, % at 10 µM; 94,000 compounds, 2.3% hits; in the data active = activity change below about -80%
# C diff growth: blocks growth of Clostridium difficile; 86,000 compounds, 0.25% hits; Clostridium difficile clinical isolate growth, OD600, 24 h; stronger effect = lower value; AID 1259249; growth activity, negative = inhibition, % at 16 µg/mL (by protocol);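 active = mean growth activity at or below -80% and every replicate also at or below -80%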;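 also: 0% = DMSO wells and -100% = levofloxacin 16 µg/mL wells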
# Active calls of the source: *; ? = inconclusive; . = no result given. Sampled rows, rich in hits. Any-hit rate of the full collection: about 6.7%.
SMILES,Tcruzi prolif,Pf Dd2 inh,C diff growth
CN(C)C(=O)[C@H]1[C@H](CO)[C@H]2Cn3c(ccc(-c4ccccc4F)c3=O)[C@@H]1N2C(=O)c1cccnc1,12,3,-4
C[C@@H]1CN([C@H](C)CO)C(=O)c2cccc(NC(=O)CCCCCC(=O)Nc3ccccc3N)c2O[C@H]1CN(C)Cc1ccc(C(F)(F)F)cc1,.,-92*,-10
CC(C)CC#Cc1ccc2c(c1)O[C@H](CN(C)Cc1ccc(F)cc1)[C@@H](C)CN([C@H](C)CO)S2(=O)=O,49,-45,9
N#Cc1ccc(-c2ccc3c(c2)[C@@H]2[C@@H](CCN2C(=O)c2ccncc2)[C@H](CO)N3)cc1,77,-11,-7
COc1ccc2c3c([nH]c2c1)[C@@H](CO)N(Cc1cc(F)ccc1F)CC31CCN(C(=O)CN(C)C)CC1,.,-85*,6
O=C(C[C@@H]1CC[C@@H](NC(=O)Cc2cccnc2)[C@H](CO)O1)Nc1ccccc1,.,29,-1
Cc1noc(C)c1S(=O)(=O)N(C)C[C@@H]1OCCCC[C@@H](C)Oc2ccc(NC(=O)C3CCCCC3)cc2C(=O)N([C@H](C)CO)C[C@@H]1C,23,-29,-1
C[C@@H]1CN([C@@H](C)CO)C(=O)c2ccccc2-c2ccccc2CO[C@@H]1CN(C)C(=O)Nc1cccc(Cl)c1Cl,.,-65,-6
O=C(Nc1ccc(C(F)(F)F)cc1)N1C[C@@H]2N[C@H](C1)C2c1ccc(-c2ccccc2)cc1 (stereo not given in full),.,3,-98*
C[C@@H]1CN([C@@H](C)CO)S(=O)(=O)c2ccc(-c3ccccc3)cc2O[C@@H]1CN(C)Cc1ccncc1,31,-24,.
CCCC#Cc1cnc2c(c1)C(=O)N([C@@H](C)CO)C[C@H](C)[C@H](CN(C)C(=O)Nc1cccc(F)c1)O2,.,-88*,1
C[C@@H]1CN([C@@H](C)CO)C(=O)c2c(c3ccccc3n2C)-c2ccccc2CO[C@H]1CN(C)C(=O)Nc1ccc(-c2ccccc2)cc1,.,-91*,8
COc1ccc(CN(C)C[C@@H]2OCc3cn(nn3)CCCC(=O)N([C@H](C)CO)C[C@H]2C)cc1,-31,-81*,3
COc1ccc(S(=O)(=O)Nc2ccc3c(c2)CC(=O)N([C@H](C)CO)C[C@H](C)[C@H](CN(C)Cc2ccc(C(=O)Nc4ccccc4N)cc2)O3)cc1,50,-81*,-4
COc1ccc(-c2ccc3n(c2=O)C[C@H]2[C@H](CO)[C@@H](C(=O)Nc4ccccc4)N(C)[C@@H]32)cc1,.,24,1
CS(=O)(=O)N1[C@@H](C#N)[C@@H](c2ccc(C#CC3CCCCC3)cc2)[C@@H]1CO,74,1,9
O=C(C[C@@H]1CC[C@@H]2[C@H](COC[C@@H](O)CN2C(=O)Nc2ccc(F)cc2)O1)NC1Cc2ccccc2C1,28,-9,.
CO[C@@H]1CN(C)C(=O)c2cc(NC(=O)Nc3ccc(C(F)(F)F)cc3)ccc2OC[C@H](C)NC[C@H]1C,-132,-89*,.
C[C@@H]1CN([C@@H](C)CO)C(=O)c2cc(C#CC3CCCCC3)cnc2O[C@@H]1CN(C)S(=O)(=O)c1cccc(F)c1,.,-5,-6
C[C@@H]1CN([C@H](C)CO)C(=O)c2c(c3ccccc3n2C)-c2ccccc2CO[C@@H]1CN(C)C(=O)Nc1cccc(F)c1,30,-53,.
C[C@@H]1CN([C@H](C)CO)C(=O)c2cc(NC(=O)NC3CCCCC3)ccc2O[C@@H](C)CCCCO[C@H]1CN(C)Cc1ccc(C(F)(F)F)cc1,34,-94*,3
COc1ccc(NC(=O)Nc2cccc3c2O[C@@H](CN(C)Cc2ccc(C(=O)Nc4ccccc4N)cc2)[C@H](C)CN([C@@H](C)CO)C3=O)cc1,.,?,2
C[C@@H]1CCCCO[C@@H](CN(C)S(=O)(=O)c2ccc(F)cc2)[C@H](C)CN([C@H](C)CO)C(=O)c2cc(NC(=O)Nc3cccc4ccccc34)ccc2O1,90,-82*,-5
Cc1noc(C)c1NC(=O)N(C)C[C@@H]1Oc2ccc(NS(=O)(=O)c3cn(C)cn3)cc2CC(=O)N([C@H](C)CO)C[C@H]1C,-8,-83*,4
O=C(C[C@@H]1CC[C@@H]2[C@H](COC[C@@H](O)CN2Cc2nccs2)O1)NCc1ccccc1,13,-8,.
CO[C@H]1CN(C)C(=O)c2ccc(NC(C)=O)cc2OC[C@H](C)N(C(=O)c2ccc(F)cc2)C[C@@H]1C,.,33,-3
C[C@@H]1CCCCO[C@H](CN(C)Cc2ccncc2)[C@H](C)CN([C@@H](C)CO)C(=O)c2cc(NC(=O)Nc3cccc4ccccc34)ccc2O1,74,-19,-8

# Assay outcomes from PubChem BioAssay.
